Experimental findings from PubChem BioAssay (NCATS) are described below.

Activity calls are given as the source filed them. Calls follow the shape of the dose curve; as a rule, active = well fitted cell-killing curve with a large enough effect; inconclusive = small, poorly fitted or top-dose-only effect; inactive = flat fitted curve, though single readings scatter.

This assay can be described thus: MultiTox-Fluor Cytotoxicity Assay - LYMP1-003 - Live Cells (AID 962).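 Also: cytotoxic hits lower the live-cell protease signal.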 To be noted: LYMP1-003 lymphoblastoid cells, MultiTox-Fluor live-cell protease fluorescence; series mostly up to 92.2 µM. The text has this: NIH Chemical Genomics Center [NCGC]
NIH Molecular Libraries Screening Centers Network [MLSCN]
National Institutes of Environmental Health Sciences [NIEHS]
National Toxicology Program [NTP]
We have developed a 1536-well cell-based assay for quantitative high throughput screening (qHTS) against a number of cell lines to determine in vitro cytotoxicity of small molecules. This particular assay uses a human lymphoblastoid cell line (LYMP1-003) purchased from Coriell Institute.
NCGC Assay Protocol Summary:
The MultiTox-Fluor Cytotoxicity Assay (Promega) is a homogeneous method to simultaneously measure the relative number of live and dead cells in culture by detecting changes in cell membrane integrity. There are two fluorogenic peptide substrates in the assay reagent. Viable cells are determined when the cell-permeant substrate (GF-AFC) enters the cell and is cleaved by protease from live cells resulting in liberated fluorophore. This live-cell protease activity restricted to viable cells is proportional to cell number. The dead cells are determined by using fluorogenic cell-impermeant peptide substrate (bis-AAF-R110) which cleaved by dead cell proteases leaking from damaged cell membrane.
Using the MultiTox-Fluor Cytotoxicity Assay, the relative number of live cells was measured in the lymphoblastoid cell line with complete culture medium following compound treatment for 16 hours. The assay was performed in opaque black Kalypsys 1536-well plates. In the screen, tetraoctylammonium bromide was used as positive control. Library compounds were measured for their ability to cause acute toxicity in the cell line, as reflected by a decrease in live cell protease activity, in a concentration-dependent manner. […] AC50 values were determined from concentration-response data modeled with the standard Hill equation.
qHTS protocol for MultiTox-Fluor Cytotoxicity assay
[Step] [Parameter] [Value] [Description]
1. Reagent; 5 uL; 2500 lymphoblastoid cells/well
2. Time; 5 hr; 37 C incubation
4. Controls; 23 nL; Tetraoctylammonium bromide 6.4pM to 92 uM
5. Time; 16 hr; 37 C incubation
6. Reagent; 5 uL; MuliTox-Fluor Assay reagent
7. Time; 60 min; Room Temperature
8. Detection; live-cell fluorescence (Ex/Em=405/510); EnVision plate reader
Keywords: cell viability, cytotoxicity, lymphoblastoid cell line, fluorescence, NTPHTS, NTPHTS_NCGC, NIEHS, EPA, DSSTox, MLSMR, MLSCN, NIH Roadmap, qHTS, NCGC
On to `Cc1ncc[nH]1`, for which the call was inactive. To `[O-][N+](=Nc1ccccc1)c1ccccc1` belongs “inactive”; to `OCl`, “inactive”; to `CC(C)(C)CC(C)(C)c1ccc(OCCO)cc1`, “inactive”. To `CCOC(C)OCC` belongs “inactive”; to `CC[C@H]1OC(=O)[C@H](C)[C@@H](O[C@H]2C[C@@](C)(OC)[C@@H](O)[C@H](C)O2)[C@H](C)[C@@H](O[C@@H]2O[C@H](C)C[C@H](N(C)C)[C@H]2O)[C@](C)(O)C[C@@H](C)CN(C)[C@H](C)[C@@H](O)[C@]1(C)O`, “inactive”. As for `C[C@H](CCC(=O)O)[C@H]1CC[C@H]2[C@@H]3CC[C@@H]4C[C@H](O)CC[C@]4(C)[C@H]3C[C@H](O)[C@]12C`, the entry is “inactive”. On to `ClC(Cl)Cl`, for which the result was inactive. As for `Cc1ccc(S(=O)(=O)O)cc1C`, the entry is “inactive”; as for `NCCN`, “inactive”; as for `CC1=CCC2CC1C2(C)C` (stereo unspecified), “inactive”.

`c1ccc2ccccc2c1`: the outcome was inactive. As for `Oc1ccc(/C=C/c2cc(O)cc(O)c2)cc1`, the entry is “inactive”. As for `Nc1ccc(N=Nc2ccccc2)c(N)n1`, the entry is “inactive”; as for `CC(C)O`, “inactive”.

Turning to `CO/N=C(/C(=O)N[C@@H]1C(=O)N2C(C(=O)O)=C(COC(N)=O)CS[C@H]12)c1ccco1`, the call was inactive. Regarding `OC[C@H]1O[C@@H]2O[C@H]3[C@H](O)[C@@H](O)[C@@H](O[C@H]4[C@H](O)[C@@H](O)[C@@H](O[C@H]5[C@H](O)[C@@H](O)[C@@H](O[C@H]6[C@H](O)[C@@H](O)[C@@H](O[C@H]7[C@H](O)[C@@H](O)[C@@H](O[C@H]1[C@H](O)[C@H]2O)O[C@@H]7CO)O[C@@H]6CO)O[C@@H]5CO)O[C@@H]4CO)O[C@@H]3CO`, the result was inactive. Consider `COC(=O)c1ccccc1O`, for which the outcome was inactive. To `OCc1ccccc1` belongs “inactive”; to `CCCCO`, “inactive”; to `Oc1cccc(O)c1O`, “inactive”. For the compound `OCC(O)CO`, the outcome was inactive.

Turning to `CCCCC`, the outcome was inactive. As for `Nc1ncnc2c1ncn2[C@H]1CC[C@@H](CO)O1`, the entry is “inactive”; as for `CO`, “inactive”; as for `CC1=CC(=O)NS(=O)(=O)O1`, “inactive”. With `CC/C=C\C/C=C\C/C=C\CCCCCCCC(=O)O`, the compound was classed as inactive.

With `O=P(O)(O)O`, the result was inactive. As for `O.O.O.O.O.O.O.O=S(=O)([O-])[O-].[Co+2]`, the entry is “inactive”. As for `Nc1nccs1`, the entry is “inactive”; as for `NC(N)=O`, “inactive”; as for `C/C=C/C=C/C(=O)O`, “inactive”. To `C[C@H](CCC(=O)O)[C@H]1CC[C@H]2[C@@H]3[C@H](O)C[C@@H]4C[C@H](O)CC[C@]4(C)[C@H]3C[C@H](O)[C@]12C` belongs “inactive”. With `OB(O)O`, the compound was classed as inactive. `O=c1n(CC2CO2)c(=O)n(CC2CO2)c(=O)n1CC1CO1` (stereo unspecified): the result was inactive.

On to `C=C1C(CCl)(CCl)C2(Cl)C(Cl)C(Cl)C1(Cl)C2(Cl)Cl` (stereo unspecified), for which the compound was classed as inactive.
